Here are results for 112 sequences from the supplement of paper PMC3334620.

Over roughly 33,000 sequences, “E-score (-0.5 to 0.5)” has its median near -0.01; the highest 2% begin near 0.26. Only a selection was taken, and the highest values are over-represented in it overall.

UniProt P13574, sequence (P13574 whole entry, the tested form may be a part): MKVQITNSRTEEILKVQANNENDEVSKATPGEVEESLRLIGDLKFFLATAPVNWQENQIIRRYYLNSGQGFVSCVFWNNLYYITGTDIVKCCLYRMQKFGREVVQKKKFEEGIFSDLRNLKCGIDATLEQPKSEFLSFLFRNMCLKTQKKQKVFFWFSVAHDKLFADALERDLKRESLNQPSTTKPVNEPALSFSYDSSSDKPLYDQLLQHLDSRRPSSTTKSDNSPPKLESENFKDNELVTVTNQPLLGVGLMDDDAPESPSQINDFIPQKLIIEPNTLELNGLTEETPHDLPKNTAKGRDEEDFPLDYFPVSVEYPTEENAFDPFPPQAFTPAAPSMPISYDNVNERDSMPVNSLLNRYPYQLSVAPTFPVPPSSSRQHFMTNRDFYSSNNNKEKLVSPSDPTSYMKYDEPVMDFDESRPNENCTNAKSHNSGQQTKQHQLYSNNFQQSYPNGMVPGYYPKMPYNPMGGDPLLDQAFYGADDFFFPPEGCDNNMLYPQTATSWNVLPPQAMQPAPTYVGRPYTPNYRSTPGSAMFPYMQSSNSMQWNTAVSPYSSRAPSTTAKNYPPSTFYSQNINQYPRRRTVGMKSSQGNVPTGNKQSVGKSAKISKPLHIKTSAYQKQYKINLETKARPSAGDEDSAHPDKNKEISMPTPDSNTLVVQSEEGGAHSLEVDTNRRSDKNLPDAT

The test has as its target Ste12 (UniProt P13574). The test can be described thus: PBM E-score (8-mer binding enrichment) (E-score (-0.5 to 0.5)); higher = stronger / more preferred TF binding. The note with it: protein concentration: 200 nM; construct: GST-DNA-binding domain. The procedure:
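Universal 'all 10-mer' protein binding microarrays (Agilent AMADID 015681) probed with GST-tagged S. cerevisiae TFs (full-length or DBD) made by in vitro transcription/translation (PURExpress), about 100-200 nM. Bound TF was detected with fluorescent anti-GST. Each ungapped 8-mer (which stands for itself and its reverse complement) is scored by the PBM enrichment score (E-score), a modified Wilcoxon-Mann-Whitney statistic from -0.5 to +0.5, computed with the Universal PBM Analysis Suite. Scale: above 0.35 generally sequence-specific binding.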
Consider GTGAAAAC, for which the “PBM E-score” value was determined as 0.0815.
Then ATTTTTAC, with 0.207.
Then ATTTTAAA, with 0.348.
Consider CCTCCCCC, for which the “PBM E-score” value is -0.134.
Then GACATTAA, with 0.173; and ACAGGATG, with 0.0588.
For the sequence TGTTACAA, the “PBM E-score” value amounted to 0.387.
AAAAACAT: the “PBM E-score” value is 0.241.
Consider AGCTGAAG, for which the “PBM E-score” value stood at -0.127.
GAGGTTAA: the “PBM E-score” value was 0.0122.
As for TGTACAAA, the “PBM E-score” value was 0.0309.
Consider ACGTTTCT, for which the “PBM E-score” value was 0.064.
Regarding AGGCGGGA, the “PBM E-score” value is 0.0721.
Then ATCAGCCA, with -0.0331; and CTATGATA, with -0.0247; and CGGCTGGC, with -0.117.
ATATTGAT: the “PBM E-score” value was 0.248.
As for CTAGTGTA, the “PBM E-score” value was 0.129.
On to ATTTATAA, for which the “PBM E-score” value is 0.267.
As to CACGAAAA, the “PBM E-score” value was 0.243.
As to ACCTCCCA, the “PBM E-score” value is -0.187.
GGCCAAAA: the “PBM E-score” value was 0.0718.
Consider CAATTGAA, for which the “PBM E-score” value was 0.187.
Turning to GCCAGGTA, the “PBM E-score” value is -0.127.
The same measure for GATCAAGC: -0.0184.
Consider CGTGTTGC, for which the “PBM E-score” value turned out to be 0.0401.
In the case of AAAGAAAA, the “PBM E-score” value stood at 0.351.
In the case of GGTTGTAA, the “PBM E-score” value was determined as 0.0372.
Regarding CCGAAAAC, the “PBM E-score” value was 0.0124.
The same measure for CCACTGAC: -0.126; for AATGGGCT: -0.092.
Turning to TATAAACA, the “PBM E-score” value worked out at 0.114.
Take AAGAAACA: the “PBM E-score” value was found to be 0.285.
Turning to ACTCCTAA, the “PBM E-score” value was -0.0995.
With CTTGTTCA, the “PBM E-score” value is -0.105.
CGTGTTTA: the “PBM E-score” value stood at 0.0319.
The same measure for CTCAAGGA: -0.181.
Then CGAACGCG, with 0.0317.
AAATAAAT: the “PBM E-score” value amounted to 0.169.
The same measure for ACGGGAGC: -0.111; for AAAAATAT: 0.339.
With GCAGAGGC, the “PBM E-score” value came to -0.185.
Regarding CTTTTACA, the “PBM E-score” value was 0.269.
Take AATTAATA: the “PBM E-score” value was 0.359.
Then ACCACCCG, with -0.106; and GCTTTAAA, with 0.155.
Then GAAACGAA, with 0.367; and CGAAAAGA, with 0.242; and AGGGTTTC, with 0.114.
Consider TTACCGAA, for which the “PBM E-score” value was 0.276.
On to AAAATGGA, for which the “PBM E-score” value amounted to 0.237.
Take TGTCACAA: the “PBM E-score” value came out at 0.3.
For the sequence ATATAAAT, the “PBM E-score” value is 0.279.
As to ATATAAAC, the “PBM E-score” value came to 0.161.
Take GAGCATAA: the “PBM E-score” value was 0.131.
For the sequence AAAAACAA, the “PBM E-score” value was found to be 0.251.
For the sequence ATTTATAC, the “PBM E-score” value was 0.195.
On to AAATATAC, for which the “PBM E-score” value was 0.225.
Then GAAAAGCA, with 0.0143; and CGCTTCGA, with -0.0748; and CCCACATC, with -0.0169.
The same measure for CTCGCAGC: 0.0324; for ACAGCGAG: -0.00798; for ACCCAAAG: -0.0486.
In the case of TAATTTAA, the “PBM E-score” value stood at 0.3.
As to AGATAAAA, the “PBM E-score” value was 0.245.
Then TGAAACAA, with 0.493.
On to CATTTCAG, for which the “PBM E-score” value was 0.0948.
Regarding GAATCGAA, the “PBM E-score” value was 0.296.
Take CTCTGAAA: the “PBM E-score” value amounted to 0.294.
Then TTGCAAAA, with 0.242.
Regarding AAACACTG, the “PBM E-score” value was found to be 0.248.
In the case of TAACGATA, the “PBM E-score” value was determined as 0.138.
In the case of GCTTAAAC, the “PBM E-score” value was determined as -0.0138.
Take AGAACAAT: the “PBM E-score” value turned out to be 0.247.
The same measure for AACGTCCG: -0.102.
Regarding GGTTTTTA, the “PBM E-score” value worked out at 0.166.
As for AAGTAAAG, the “PBM E-score” value was -0.0589.
Then CACCGCCC, with 0.27.
With ACATACAG, the “PBM E-score” value stood at 0.0443.
Turning to CTAAATAA, the “PBM E-score” value is 0.0819.
Turning to AACTGTAA, the “PBM E-score” value was determined as 0.328.
Consider GCGCTTCC, for which the “PBM E-score” value was -0.0472.
Turning to GATGGAAA, the “PBM E-score” value amounted to 0.0433.
Turning to GACTACAA, the “PBM E-score” value worked out at -0.102.
Then AAACCCAT, with 0.131; and GCCCCACC, with 0.266; and GGGGTTTA, with 0.00666.
In the case of TACCAAAA, the “PBM E-score” value is 0.204.
AAATGAAG: the “PBM E-score” value turned out to be 0.257.
For the sequence CGCGTTTC, the “PBM E-score” value was 0.234.
In the case of CGTGGTAA, the “PBM E-score” value is -0.0665.
On to CATGTTGC, for which the “PBM E-score” value amounted to -0.0677.
On to CCGGCTCC, for which the “PBM E-score” value stood at -0.0246.
For TCGGAAAA, the “PBM E-score” value was 0.275.
For the sequence ACTAAAAA, the “PBM E-score” value turned out to be 0.203.
With AAACCCGA, the “PBM E-score” value was 0.336.
As for GAATTAAA, the “PBM E-score” value stood at 0.287.
The same measure for AGTTAAAT: 0.163.
As to CGGTTTAA, the “PBM E-score” value was determined as 0.00247.
Take ATGAAAAT: the “PBM E-score” value was determined as 0.166.
Then GTGTCTCA, with 0.338; and CAACTTGA, with 0.0746; and AGAAGACT, with -0.22.
Consider CAAACACC, for which the “PBM E-score” value came out at 0.121.
AGGGTGGC: the “PBM E-score” value amounted to -0.0324.
With CAGTGGGC, the “PBM E-score” value was determined as -0.199.
Regarding ACATAGGA, the “PBM E-score” value came to -0.0111.
Take CTAGGGCC: the “PBM E-score” value worked out at -0.187.
For AGCCTCGC, the “PBM E-score” value is -0.155.
As to ACTGAAAC, the “PBM E-score” value turned out to be 0.477.
As for GAAACCAA, the “PBM E-score” value is 0.355.
